Compounds without any hit were thinned out: in the full panel of roughly 83,000, 20% have a hit.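 Negative percent growth values reflect cell death: -40 means 40% of the cells present at the start died, and -100 means all died.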 Values without a mark were called inactive. Active and inactive are the calls of the source. How the source made its calls: active means growth percent below 10; inactive means the rest.

The test system of the assay is SF-539 CNS. The experiment in a line: NCI-60 one-dose screen, 48 h (100 = growth as untreated, 0 = no growth, -100 = all killed). The settings on record: 10 µM unless noted.
Regarding `O=C1COCCN1c1ccc(NCc2cn(C(=O)c3ccc(Cl)cc3)c3ccccc23)cc1`, the growth was 93.4%. As to `COc1ccc(-c2cnc3ccccc3n2)cc1`, the growth was 90.6%. As for `CCOC(=O)C1=C(N)Oc2c(sc3c(C)cccc23)C1c1ccc(OC)cc1` (stereo not drawn), the growth is 15.4%. `FC(F)(F)c1cc(Nc2ccc3c(OCCCN4CCOCC4)cccc3n2)ccc1Cl`: the growth was 36.2%. Next, `COc1cc(C(=O)c2cc(C)c3[nH]c4ccc(O)cc4c3c2C)cc(OC)c1OC`: 1.71% (active).

In the case of `Cc1ccc(C(=O)N/N=C/c2cccc(Oc3ccccc3)c2)cn1`, the growth was 72.9%. Consider `CC(=O)CC(c1cccs1)c1c(-c2ccccc2)[nH]c2ccccc12` (stereo not drawn), for which the growth is 98.9%.

Consider `NC(=O)C1(Nc2ccc(Br)cc2)CCCC1`, for which the growth was 89.8%. Take `COc1ccc(-c2c(C(=O)NS(C)(=O)=O)n(Cc3cccc(C(F)(F)F)c3)c3ccccc23)cc1`: the growth was 98.3%. Next, `O=C1NC(=O)C(c2ccccc2)(c2ccccc2)N1Cc1cn(-c2c3ccccc3nc3ccccc23)nn1`: 98.5%.

As for `CCCCn1c(-c2ccc(C(=O)O/N=C(\N)c3ccc(OC)cc3)cc2)nc(-c2ccccc2)c1-c1ccccc1`, the growth was -77.6% (active). Take `COc1cc(Nc2nc(NCCN)nc3cc[nH]c(=O)c23)cc(OC)c1`: the growth is 76.3%. The value for `COc1ccc(-c2[nH]c3ccc(OC)cc3c2/C=C(\C#N)S(=O)(=O)c2ccccc2)cc1` was -37.8% (active); that for `COc1ccc(C2=Nn3c(nnc3-c3cc(Cl)cc(Cl)c3Cl)SC2)cc1` was -8.32% (active). Consider `COc1ccc(C(=S)N2CCN(c3cccc(C)c3)CC2)cc1OC`, for which the growth is 82.2%. As for `COc1cc(CCCO)c(OC)c(OC)c1OC`, the growth was 97.1%. `O=C(Nc1nc2ccc(F)cc2s1)c1cccnc1Nc1ccc(Cl)cc1Cl`: the growth was 43.1%.

On to `Cc1cccc2c3c(sc12)C(c1ccc(F)cc1)C(C#N)=C(N)O3` (stereo not drawn), for which the growth is -15.3% (active). Next, `BrCCCc1n(Cc2ccc3ccccc3c2)c2ccccc2[n+]1Cc1ccc2ccccc2c1`: -74.9% (active); `CCOC(=O)Cn1c(C)c(/C=N/NC(=O)c2cc3c(ccc4ccccc43)o2)c2ccccc21`: -14.1% (active). Next, `CCOC(=O)c1sc2ncc(-c3ccc(OC)cc3)n2c1C`: 91.8%. Next, `O=c1c2cccc(F)c2sc2c(NCCCNCCO)nc3ccccc3c12`: 41.1%; `CNCCCNc1nc2ccccc2c2c(=O)c3cc(F)ccc3sc12`: 1.04% (active). On to `CC(=O)OC[C@H]1OC(Sc2sc(C(=O)c3ccc(Cl)cc3)c(N)c2-c2nc3ccccc3s2)[C@H](OC(C)=O)[C@@H](OC(C)=O)[C@@H]1OC(C)=O` (stereo partly drawn), for which the growth was 58.6%. For the compound `OC(c1ccccc1)C(NC(Cc1ccccc1)c1ccccc1)c1ccccc1` (stereo not drawn), the growth was 96.7%. The value for `CCOC(=O)c1cn2ncnc(Oc3ccc(NC(=O)NCCN(C)C)c(Cl)c3)c2c1C` was 71.5%. Next, `Cc1nc2ccccc2c(/C=C/c2ccccc2)c1C(=O)/C=C/c1ccc(C(F)(F)F)cc1`: -84.9% (active); `Cc1[nH]c(C(=O)Nc2ccc(C(=O)NCCN)cc2OC(C)C)c(Cl)c1Cl`: -22.3% (active); `CN1CCN(c2ccc(-c3cnc4c(-c5csc6ccccc56)cnn4c3)cc2)CC1`: -86.4% (active). `c1ccc(-c2nc3sc(-c4ccccc4)cn3n2)cc1`: the growth was 98.7%.

Take `COc1c(B(O)O)cc(F)cc1-c1nc2ccc3[nH]ncc3c2c2c1CCCC2`: the growth was -13.4% (active). Next, `CNCCCC12CCC(c3ccccc31)c1ccccc12`: 99.2%.

Regarding `C=C1C(=O)O[C@H]2[C@H]1CC/C(COC(=O)C(C)c1ccc(CC(C)C)cc1)=C\CC[C@@]1(C)O[C@@H]21` (stereo partly drawn), the growth is 22.1%. As for `CC1=C(C)C(=O)C(Nc2cccc(C(=O)OC(C)(C)C)c2)=C(Br)C1=O`, the growth is 94.7%. Next, `COc1ccc(C2CC(c3ccc(Nc4ccnc5cc(Cl)ccc45)cc3)=NN2C=O)cc1` (stereo not drawn): 94.6%; `Cc1nc(NC(=O)COc2ccc(/C=C3\Cc4ccc(Cl)cc4C3=O)cc2)sc1C`: 101%. With `Cc1ccc2c(-c3cc(-c4ccccc4)nc(N)c3C#N)cc(=O)oc2c1`, the growth was 94.7%. Regarding `CN(C)c1ccc(/C=N\Nc2cc(=O)[nH]c3ccc(Cl)cc23)cc1`, the growth is 101%.

For the origin of these results see PubChem BioAssay (NCI).
